# Values without a mark were called inactive. The source made the active and inactive calls.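 How the source made its calls: active means calcium retention capacity relative to untreated control above about 1.1 ratio (limit read from the data); inactive means the rest.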
# Experiment: mtPTP inhibition via calcium retention, dose response, biochemical, dry powder samples, uHTS hits, Calcium Green-5N (AID 743360)
# Conditions: isolated mitochondria, Ca retention capacity
row,Compound,CRC/CRC0 ratio at 12.5 uM (higher = more inhibition)
1,COc1ccc(C(=O)CCN2CCCC(C)C2)cc1 (stereo not drawn),1.07
2,COc1ccc(Cl)c(C(=O)Nc2ccc(CN3CCOCC3)cc2)c1,1.03
3,COc1c(Cl)cccc1NC(=O)c1cc(-c2cccc(O)c2)on1,1.82 (active)
4,O=C(Nc1ccccc1C(F)(F)F)c1cc(-c2ccccc2)on1,> 1
5,Cc1cc(NC(=O)c2ccc(-n3cnnc3)cc2)no1,> 1
6,COc1ccc(/C=C/C(=O)Nc2cccc(Cl)c2)cc1O,6.53 (active)
7,CC(C)C1CCN(CCCC(=O)c2ccc(Br)cc2)CC1,1.16 (active)
8,COc1ccc(Cl)cc1C(=O)Nc1ccc(N2CCN(C)CC2)cc1,1.2 (active)
9,CN1CCN(c2ccc(NS(=O)(=O)c3ccc(F)c(Cl)c3)cc2)CC1,1.08
10,CCN(C(=O)c1cc(Cl)ccc1OC)c1ccccc1,> 1
11,O=C(Nc1cc(Cl)ccc1Cl)c1cc(-c2cccc(O)c2)on1,4.67 (active)
12,CN1CCN(CCc2ccc(NC(=O)c3cccc(OCc4ccccc4)c3)cc2)CC1,2.05 (active)
13,O=C(Nc1ccc(CCN2CCCCC2)cc1)c1cccc(OCc2ccccc2)c1,3.04 (active)
14,COc1ccc(Cl)c(C(=O)Nc2ccc(CN3CCN(C)CC3)cc2)c1,> 1
15,Cc1ccc(-c2cc(C(=O)Nc3cccc(Cl)c3)no2)cc1,> 1
16,O=C(Nc1ccc(F)cc1F)c1cc(-c2ccccc2)on1,> 1
17,COc1ccc(Cl)cc1C(=O)Nc1ccc(CN2CCN(C)CC2)cc1,1.24 (active)

row,Compound,CRC/CRC0 ratio at 12.5 uM (higher = more inhibition)
1,COc1ccc(Cl)c(C(=O)Nc2ccc(CCN3CCN(C)CC3)cc2)c1,> 1
2,COc1ccc(Cl)cc1S(=O)(=O)Nc1ccc(CN2CCCCC2)cc1,1.05
3,O=C(Nc1ccc(Cl)cc1)c1cc(-c2ccccc2)on1,> 1
4,CN1CCN(c2ccc(NC(=O)c3ccc(OCc4ccccc4)cc3)cc2)CC1,1.08
5,COc1cccc(-c2cc(C(=O)Nc3cc(Cl)ccc3C)no2)c1,1.08
6,O=C(Nc1ccc(CN2CCCCC2)cc1)c1cccc(Cl)c1,1.16 (active)
7,CCc1ccccc1NC(=O)c1cc(-c2ccccc2)on1,> 1
8,COc1ccccc1C(=O)Nc1ccc(CN2CCCCC2)cc1,1.05
9,COc1ccc(Cl)cc1S(=O)(=O)Nc1ccc(CN2CCN(C)CC2)cc1,1.03
10,O=C(Nc1ccc(OCc2ccccc2)c(Cl)c1)c1cc(-c2cccc(O)c2)on1,> 1
11,CCCc1cc(C(=O)Nc2ccc(Br)cc2)no1,1.02
12,O=C(Nc1cccc(Cl)c1)c1cc(-c2ccc(Cl)cc2)on1,> 1
13,O=C(Nc1ccc(CN2CCCCC2)cc1)c1cc(Cl)cc(OCc2ccccc2)c1,22.7 (active)
14,CC1(C)CCN(CCCC(=O)c2ccc(Br)cc2)CC1,1.1 (active)
15,O=C(Nc1ccc(N2CCCCC2)cc1)c1cccc(OCc2ccccc2)c1,1.01
16,CN1CCN(Cc2ccc(NS(=O)(=O)c3cc(Cl)cc(Cl)c3)cc2)CC1,1.1

# Source: PubChem BioAssay AID743360 (Molecular Libraries Program, Specialized Chemistry Center, …, 2014)
